In PubChem BioAssay:
Where a SMILES comes first, the peptide text is derived from it. The star is where a group is joined. Boc = CC(C)(C)OC(=O)*; OBn = c1ccc(CO*)cc1

Columns and labels:
[1] = tested on: Botulinum neurotoxin type F light chain protease (Clostridium botulinum); assay: Botulinum neurotoxin type F light chain protease inhibition, multiplex microsphere flow cytometry, validation set (AID 588459); details: multiplex microsphere protease substrate cleavage assay, at 10 µM, hits give high values
[2] = biological target: Botulinum neurotoxin type A (Clostridium botulinum) (UniProt P0DPI0); assay: BoNT/A light chain protease inhibitors, biochemical, multiplex microsphere flow cytometry, validation set (AID 588460); details: at 10 µM, hits give high values
[3] = biological target: Lethal factor (Bacillus anthracis) (UniProt P15917); assay: Lethal factor protease inhibitors, Bacillus anthracis, multiplex microsphere cleavage assay, validation set (AID 588461); details: flow cytometry, at 10 µM, hits give high values

Measured: inhibition

Botulinum neurotoxin type A (Clostridium botulinum), sequence (P0DPI0 whole entry, looked up): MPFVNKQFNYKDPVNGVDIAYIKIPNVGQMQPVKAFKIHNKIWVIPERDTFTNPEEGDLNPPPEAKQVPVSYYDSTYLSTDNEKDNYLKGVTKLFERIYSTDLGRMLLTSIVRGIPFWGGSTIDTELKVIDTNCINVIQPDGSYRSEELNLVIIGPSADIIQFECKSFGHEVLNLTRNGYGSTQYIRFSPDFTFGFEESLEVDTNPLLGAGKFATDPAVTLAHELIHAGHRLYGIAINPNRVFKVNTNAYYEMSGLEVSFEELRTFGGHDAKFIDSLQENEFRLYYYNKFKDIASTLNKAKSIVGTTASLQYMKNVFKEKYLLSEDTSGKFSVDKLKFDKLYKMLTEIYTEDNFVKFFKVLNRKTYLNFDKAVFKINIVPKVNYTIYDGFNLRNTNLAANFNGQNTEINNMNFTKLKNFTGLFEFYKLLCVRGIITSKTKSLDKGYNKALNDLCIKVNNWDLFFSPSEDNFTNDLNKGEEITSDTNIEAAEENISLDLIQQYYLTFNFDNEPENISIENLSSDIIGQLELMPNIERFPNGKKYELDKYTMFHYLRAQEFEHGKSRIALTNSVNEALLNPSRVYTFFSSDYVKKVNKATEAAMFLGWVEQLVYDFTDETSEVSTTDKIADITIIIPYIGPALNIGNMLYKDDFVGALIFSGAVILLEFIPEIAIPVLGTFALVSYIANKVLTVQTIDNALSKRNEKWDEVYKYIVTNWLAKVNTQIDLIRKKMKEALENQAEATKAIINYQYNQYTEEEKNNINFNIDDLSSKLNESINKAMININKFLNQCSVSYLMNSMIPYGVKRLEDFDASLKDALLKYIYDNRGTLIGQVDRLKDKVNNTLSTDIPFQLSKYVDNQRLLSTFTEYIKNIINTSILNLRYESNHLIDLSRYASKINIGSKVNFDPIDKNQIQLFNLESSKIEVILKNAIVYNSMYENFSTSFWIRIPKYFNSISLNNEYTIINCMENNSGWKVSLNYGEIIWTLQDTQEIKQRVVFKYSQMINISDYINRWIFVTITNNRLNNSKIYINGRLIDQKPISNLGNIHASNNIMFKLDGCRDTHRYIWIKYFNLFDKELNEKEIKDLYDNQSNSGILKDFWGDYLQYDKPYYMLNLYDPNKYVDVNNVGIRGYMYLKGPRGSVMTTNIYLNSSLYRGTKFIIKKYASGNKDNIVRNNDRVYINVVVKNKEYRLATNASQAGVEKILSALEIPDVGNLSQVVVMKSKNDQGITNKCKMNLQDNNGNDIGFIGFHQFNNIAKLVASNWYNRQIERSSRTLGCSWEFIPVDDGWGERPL
Lethal factor (Bacillus anthracis), sequence (P15917 whole entry, looked up): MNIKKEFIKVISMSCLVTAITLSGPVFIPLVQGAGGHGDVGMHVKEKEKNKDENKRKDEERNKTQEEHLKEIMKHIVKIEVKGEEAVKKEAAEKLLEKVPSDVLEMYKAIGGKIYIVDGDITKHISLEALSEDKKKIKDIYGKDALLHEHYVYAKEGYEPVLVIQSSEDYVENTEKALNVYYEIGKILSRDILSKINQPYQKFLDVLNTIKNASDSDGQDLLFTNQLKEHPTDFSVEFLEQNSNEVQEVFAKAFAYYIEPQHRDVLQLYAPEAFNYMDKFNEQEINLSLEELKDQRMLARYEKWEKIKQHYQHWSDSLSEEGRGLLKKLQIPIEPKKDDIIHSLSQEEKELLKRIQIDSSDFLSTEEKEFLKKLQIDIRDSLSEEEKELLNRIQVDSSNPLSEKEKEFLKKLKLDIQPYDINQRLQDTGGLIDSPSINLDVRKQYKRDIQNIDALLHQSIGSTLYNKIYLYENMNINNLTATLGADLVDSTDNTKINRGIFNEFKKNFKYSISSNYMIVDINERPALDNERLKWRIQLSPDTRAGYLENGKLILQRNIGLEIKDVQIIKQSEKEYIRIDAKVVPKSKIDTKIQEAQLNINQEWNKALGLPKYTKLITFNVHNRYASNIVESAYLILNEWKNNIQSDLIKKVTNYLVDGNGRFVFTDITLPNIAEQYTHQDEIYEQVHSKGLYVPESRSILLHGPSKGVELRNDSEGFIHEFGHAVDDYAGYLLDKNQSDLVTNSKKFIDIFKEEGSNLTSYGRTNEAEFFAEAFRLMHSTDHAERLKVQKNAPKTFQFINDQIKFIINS

Clc1ccc(Cn2c(CN3CCCC3)nc3ccccc32)cc1
inactive: [1] -2.6% | [2] -1% | [3] -0.3%

O=C(CCC1CCCN(C(=O)c2ccsc2)C1)NCc1ccc(F)c(F)c1 (centres undefined)
inactive: [1] 2.2% | [2] -0.6% | [3] -6.8%

CC1(C)CC(=O)C(C2(O)C(=O)Nc3ccccc32)CO1 (centres undefined)
inactive: [1] -0.1% | [2] -1.6% | [3] -6%

COc1cc(NC(=O)N[C@@H](Cc2ccccc2)C(=O)O)cc(OC)c1
inactive: [1] 1.2% | [2] 0.4% | [3] -2.8%

CC1(C)O[C@@H]2C[C@H]3[C@@H]4C[C@H](F)C5=CC(=O)CC[C@]5(C)[C@H]4[C@@H](O)C[C@]3(C)[C@]2(C(=O)CO)O1
inactive: [1] 1.1% | [2] -0.8% | [3] 10.7%

Nc1ccc(S(N)(=O)=O)cc1N
inactive: [1] 1.4% | [2] -2.7% | [3] -20%

Cc1cccc(C)c1NC(=O)C1CCCCN1C (centres undefined)
inactive: [1] -3.1% | [2] -0.1% | [3] -7.9%

Cc1ccc(S(=O)(=O)NC(C(=O)Oc2cc3oc(=O)cc(C)c3cc2Cl)C(C)C)cc1 (centres undefined)
inactive: [1] 0.5% | [2] 0.5% | [3] -3.2%

CC12CC(c3ccccc3O1)C(C(=O)N1CCOCC1)C(=O)N2 (centres undefined)
inactive: [1] 2.8% | [2] 0% | [3] -4.8%

CC(C)CC(NC(=O)C(NC(=O)OC(C)(C)C)C(C)C)C(=O)NC(CCC(=O)OCc1ccccc1)C(N)=O (stereo not drawn) (Boc-Val-Leu-Glu(OBn)-NH2; configuration not given here)
inactive: [1] 2.1% | [2] -1.3% | [3] -0.4%

COc1ccc(-c2nc(C)c(C(C)=O)n2O)cc1OC
inactive: [1] -3.6% | [2] -1.6% | [3] -3.9%

OCCN(Cc1nc(-c2ccc3c(c2)OCO3)no1)Cc1cccs1
inactive: [1] 2.4% | [2] 0.4% | [3] 2%

O=C(Cc1ccccc1[N+](=O)[O-])NCc1ccncc1
inactive: [1] -3.6% | [2] 0.9% | [3] -5.4%

Cn1c2[n+](c3ccc(Cl)cc3c1=O)Cc1ccccc1-2
inactive: [1] 0.8% | [2] -1% | [3] -7.8%

COc1ccc2[nH]c3c(c2c1)CCn1c-3nc2ccccc2c1=O
inactive: [1] 7% | [2] 2.2% | [3] 4.4%

CC(C)c1cc(=O)oc2c3c4c(cc12)CCCN4CCC3
inactive: [1] 4.4% | [2] 2% | [3] -13.8%

COC(=O)c1sccc1NC(=O)Nc1ccccc1F
inactive: [1] -1.2% | [2] -1.3% | [3] 1.2%

Nc1ccc2nc(Cc3ccccc3)[nH]c2c1
inactive: [1] -12.8% | [2] -5.2% | [3] -74.5%

CCCCNc1cc(C(=O)O)cc(S(N)(=O)=O)c1Oc1ccccc1
inactive: [1] 2.6% | [2] 1.7% | [3] -3.2%

CCOC(=O)C1NN=C(C(=O)c2ccccc2)C1c1ccc(Cl)cc1 (centres undefined)
inactive: [1] 3% | [2] 1.4% | [3] 3.2%

CC(C)NC(=O)c1ccc(C(C)C)cc1
inactive: [1] -2.3% | [2] -1.2% | [3] -2.8%

COc1cc(CNCc2ccc(OC)c(OC)c2OC)cc(OC)c1
inactive: [1] 0.5% | [2] -0.7% | [3] 5.3%

COc1ccc(-c2noc(-c3ccccc3-c3ccccc3)n2)cc1
inactive: [1] -1.9% | [2] -0.7% | [3] -1.9%

CCN(CC)CCNC(=O)c1cc(Cl)c(N)cc1OC
inactive: [1] -1.3% | [2] -0.2% | [3] 0%

C(=C\c1ccccc1)/CN1CCN(C(c2ccccc2)c2ccccc2)CC1
inactive: [1] -0.8% | [2] -1.7% | [3] -9.2%

Nc1cccc(C(=O)O)c1
inactive: [1] -0.6% | [2] -0.3% | [3] 3.3%

COc1cccc(CN2C(=O)N(C(C)C)C(N(O)C(=O)NC(C)C)C2(C)C)c1OC (centres undefined)
inactive: [1] -1.7% | [2] -0.8% | [3] -2.1%

O=C1CCc2cc(OCCCCc3nnnn3C3CCCCC3)ccc2N1
inactive: [1] -0.2% | [2] -0.9% | [3] -5.5%

CC(=O)[C@@]1(O)CC[C@H]2[C@@H]3CCC4=CC(=O)CC[C@]4(C)[C@H]3CC[C@@]21C
inactive: [1] 11.2% | [2] 0.4% | [3] -5.7%

COc1ccc(CN(CCC(c2ccccc2)c2ccc(OC(C)C)cc2)C(=O)CCl)cc1OC (centres undefined)
inactive: [1] -3.8% | [2] 0.3% | [3] -6.4%

CCCC(=O)Nc1ccccc1NC(C)=O
inactive: [1] 1.4% | [2] 0.3% | [3] -2.9%

CC(=O)OCC(=O)[C@@]1(O)[C@H](C)C[C@H]2[C@@H]3CCC4=CC(=O)C=C[C@]4(C)[C@@]3(F)[C@@H](O)C[C@@]21C
inactive: [1] 3% | [2] 0.4% | [3] 6.7%

Cc1ccc2c(c1)C(O)(CC(=O)/C=C/C=C/c1ccccc1)C(=O)N2 (centres undefined)
inactive: [1] -1.2% | [2] -0.9% | [3] -8.4%

C=CCc1ccccc1OCC(O)CNC(C)C (centres undefined)
inactive: [1] -1% | [2] 0.4% | [3] -6.5%

COc1ccc(-c2[nH]ncc2CN(CCO)Cc2cccs2)c(F)c1
inactive: [1] -1.2% | [2] 0.8% | [3] 5.8%

CC1(C)CC(CC(=O)O)(c2ccc(Cl)cc2)CCO1 (centres undefined)
inactive: [1] 2.5% | [2] -1.9% | [3] -4.6%

COc1ccc(NC(=S)NCCc2c[nH]c3ccccc23)cc1
inactive: [1] -0.4% | [2] -0.9% | [3] 0.4%

O=C(OCCN1CCCC1)C1(c2ccccc2)CCCC1
inactive: [1] -3.9% | [2] -2.9% | [3] 2.6%

CCSC(=O)CCCCCCCCCCCO
inactive: [1] 2.8% | [2] 1.5% | [3] 14.5%

CC(C)(C)C(=O)N1CCCC1C(=O)O (centres undefined)
inactive: [1] -1% | [2] -1.2% | [3] -0.9%

CC[n+]1ccc2cc(OC)c(OC)cc2c1Cc1ccc(OC)c(OC)c1
inactive: [1] -0.2% | [2] 0.7% | [3] -0.5%

CN(CCc1cnn(C)c1)Cc1nc(CC2CC2)no1
inactive: [1] 0.2% | [2] 0.4% | [3] 7%

COc1ccc(OCC(=O)N2c3ccc(C)cc3C3CN(C)CCC32)cc1 (centres undefined)
inactive: [1] -4.9% | [2] -0.7% | [3] -2.6%

CC(C[N+](C)(C)C)OC(N)=O (centres undefined)
inactive: [1] -0.5% | [2] -0.4% | [3] 6.6%

COc1ccc(CCNC(=O)CC(c2ccccc2)c2cccc(C)c2O)cc1OC (centres undefined)
inactive: [1] -0.9% | [2] -0.9% | [3] 0.1%

CN(CCO)CC(O)Cn1cnc2c1c(=O)n(C)c(=O)n2C (centres undefined) (tested in a mixture with another compound)
inactive: [1] -0.4% | [2] 1.1% | [3] -3.6%

N/C(=N/OS(=O)(=O)c1ccc([N+](=O)[O-])cc1)c1ccncc1
inactive: [1] 2.2% | [2] 0.3% | [3] 1%

C[C@H](NC(=O)NCCc1ccccc1)C(=O)O
inactive: [1] 0.5% | [2] -0.2% | [3] -0.6%

COc1cc(C2CC(=O)NC3=C2C(=O)CC(C)(C)C3)ccc1O (centres undefined)
inactive: [1] -1.7% | [2] 0.3% | [3] 0%

CC12CCC(C(=O)N3CCc4ccccc43)(CC1=O)C2(C)C (centres undefined)
inactive: [1] 0.6% | [2] -0.7% | [3] -0.2%

Brc1c(NC2=NCCN2)ccc2nccnc12
inactive: [1] -5.6% | [2] -0.8% | [3] -2.9%

CCCCOc1ccc(C(=O)CCN2CCCCC2)cc1
inactive: [1] 3.4% | [2] 1.8% | [3] -1.7%

CC12COC3(C(=O)Nc4ccc(F)cc4)CC1CCC32C (centres undefined)
inactive: [1] 3.3% | [2] 1% | [3] -1.8%

CNCCCC12CCC(c3ccccc31)c1ccccc12
inactive: [1] -2% | [2] -2.1% | [3] -5%

c1ccc2c(CC3=NCCN3)cccc2c1
inactive: [1] -3.3% | [2] -2.2% | [3] -9.2%

CCN(CC)C(=O)c1ccc(O)c(OC)c1
inactive: [1] -2.8% | [2] -0.4% | [3] -6.3%

CC(=O)NC1C(OCCOc2ccc(Cl)cc2Cl)OC(COC(C)=O)C(OC(C)=O)C1OC(C)=O (centres undefined)
inactive: [1] -1.5% | [2] -0.3% | [3] -0.7%

CSCCC(NC(=O)OC(C)(C)C)C(=O)Oc1ccc2c(=O)c(-c3ccc4c(c3)OCCO4)coc2c1 (centres undefined)
inactive: [1] -0.4% | [2] -0.4% | [3] -1.7%

COc1ccc(C2C3CCCCC3(O)CCN2C(=O)c2cccs2)cc1 (centres undefined)
inactive: [1] 2.8% | [2] 2.1% | [3] 5.5%

CC1(C)C(C=C(Cl)Cl)C1C(=O)N1CCN(Cc2ccccc2)CC1 (centres undefined)
inactive: [1] -0.6% | [2] 0.8% | [3] -5.5%

O=c1[nH]cnc2[nH]ncc12
inactive: [1] 4.1% | [2] 0.8% | [3] -1.1%

Cn1cnc2c1c(=O)n(CC(O)CO)c(=O)n2C (centres undefined)
inactive: [1] -0.3% | [2] 0% | [3] -1.4%

C(=C/c1nccc2c1[nH]c1ccccc12)/c1ccc2c(c1)OCO2
inactive: [1] 3.2% | [2] 6.7% | [3] -1.4%
